Our source for the binding signal values is article PMC7862700, “An all-to-all approach to the identification of sequence-specific readers for epigenetic DNA modifications on cytosine”.

Test in all cases: DAPPL (digital affinity profiling via proximity ligation, sequencing); 10 mM Tris-HCl pH 7.5, 50 mM NaCl, 1 mM DTT, 4% glycerol, room temperature, 30 min; GST-TFs on glutathione beads, 16-mer random dsDNA library, 0.1% formaldehyde crosslink after washing; high values mean tight binding
One experiment has as its target T1, FEV (Homo sapiens, UniProt Q99581 1-238).
T1 sequence: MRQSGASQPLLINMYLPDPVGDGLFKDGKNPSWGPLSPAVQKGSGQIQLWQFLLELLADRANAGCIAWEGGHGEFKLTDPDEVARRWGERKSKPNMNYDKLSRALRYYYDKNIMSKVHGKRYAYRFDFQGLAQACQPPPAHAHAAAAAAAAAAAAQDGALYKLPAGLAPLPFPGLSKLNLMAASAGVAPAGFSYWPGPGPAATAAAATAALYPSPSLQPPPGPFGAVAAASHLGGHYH
The following applies: protein: recombinant; tags: N-terminal GST; dsDNA, one strand shown. The gist of the method: (§1)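 Binding signal is each hexamer's read frequency for a factor divided by its frequency in the tag-only sample. The factors were GST-fused human transcription factors from yeast, captured on glutathione beads, DNA-barcoded and pooled with that sample. Pools were incubated with 200 nmole of a random double-stranded 16-mer DNA library in Tris/NaCl/DTT/glycerol buffer at room temperature for 30 min, then washed, crosslinked with 0.1% formaldehyde, proximity-ligated with BsaI/T4 ligase (1 h, 37 °C), PCR-amplified and sequenced on an Illumina NextSeq500.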

The target in the next experiment is ETV5 (Homo sapiens, UniProt P41161 1-510). The following applies: protein: recombinant; tags: N-terminal GST; dsDNA, one strand shown. A digest of the protocol:
as §1

A further experiment deals with HSF1 (Homo sapiens, UniProt Q00613 1-529). As to conditions: protein: recombinant; tags: N-terminal GST; chain copies: 3; dsDNA, one strand shown. A digest of the protocol: as §1
Another experiment concerns the target T2, SPIC (Homo sapiens, UniProt Q8N5J4 1-248).
T2 sequence: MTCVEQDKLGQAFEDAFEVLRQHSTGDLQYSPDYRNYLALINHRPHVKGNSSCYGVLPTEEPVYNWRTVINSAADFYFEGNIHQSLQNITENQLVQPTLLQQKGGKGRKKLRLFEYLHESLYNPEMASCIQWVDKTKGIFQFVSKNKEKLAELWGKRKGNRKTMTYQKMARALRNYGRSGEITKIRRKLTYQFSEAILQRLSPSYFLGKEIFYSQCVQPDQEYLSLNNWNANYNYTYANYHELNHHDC
The following applies: protein: recombinant; tags: N-terminal GST; dsDNA, one strand shown. The gist of the method:
as §1

Another experiment deals with ELF4 (Homo sapiens, UniProt Q99607 1-663). As to conditions: protein: recombinant; tags: N-terminal GST; dsDNA, one strand shown. A digest of the protocol: as §1
A further experiment has as its target T3, ELK4 (Homo sapiens, UniProt P28324-2 1-405).
T3 sequence: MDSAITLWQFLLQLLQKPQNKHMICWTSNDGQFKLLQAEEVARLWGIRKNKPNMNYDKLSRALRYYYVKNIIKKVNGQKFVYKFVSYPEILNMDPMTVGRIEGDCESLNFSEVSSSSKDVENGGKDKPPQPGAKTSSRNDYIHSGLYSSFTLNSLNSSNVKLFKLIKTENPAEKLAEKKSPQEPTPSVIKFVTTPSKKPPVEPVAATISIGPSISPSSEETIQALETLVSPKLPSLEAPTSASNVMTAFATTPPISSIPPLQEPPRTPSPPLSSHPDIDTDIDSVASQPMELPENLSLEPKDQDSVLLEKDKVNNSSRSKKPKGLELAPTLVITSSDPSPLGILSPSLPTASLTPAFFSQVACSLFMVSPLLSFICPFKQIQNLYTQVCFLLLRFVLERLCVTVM
The following applies: protein: recombinant; tags: N-terminal GST; dsDNA, one strand shown. A digest of the protocol: as §1

The next experiment concerns the target T4, ETV2 (Homo sapiens, UniProt O00321 1-342).
T4 sequence: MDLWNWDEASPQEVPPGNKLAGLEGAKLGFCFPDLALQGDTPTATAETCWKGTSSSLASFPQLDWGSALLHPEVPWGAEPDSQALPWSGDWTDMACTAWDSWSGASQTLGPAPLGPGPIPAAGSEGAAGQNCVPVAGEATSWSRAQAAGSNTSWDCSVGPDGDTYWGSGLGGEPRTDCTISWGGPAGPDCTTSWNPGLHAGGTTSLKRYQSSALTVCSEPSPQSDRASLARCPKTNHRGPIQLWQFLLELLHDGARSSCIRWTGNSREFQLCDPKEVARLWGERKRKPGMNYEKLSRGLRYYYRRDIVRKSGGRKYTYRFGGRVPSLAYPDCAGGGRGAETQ
As to conditions: protein: recombinant; tags: N-terminal GST; dsDNA, one strand shown. The gist of the method: as §1

The next experiment concerns the target T5, ELF3 (Homo sapiens, UniProt P78545 1-371).
T5 sequence: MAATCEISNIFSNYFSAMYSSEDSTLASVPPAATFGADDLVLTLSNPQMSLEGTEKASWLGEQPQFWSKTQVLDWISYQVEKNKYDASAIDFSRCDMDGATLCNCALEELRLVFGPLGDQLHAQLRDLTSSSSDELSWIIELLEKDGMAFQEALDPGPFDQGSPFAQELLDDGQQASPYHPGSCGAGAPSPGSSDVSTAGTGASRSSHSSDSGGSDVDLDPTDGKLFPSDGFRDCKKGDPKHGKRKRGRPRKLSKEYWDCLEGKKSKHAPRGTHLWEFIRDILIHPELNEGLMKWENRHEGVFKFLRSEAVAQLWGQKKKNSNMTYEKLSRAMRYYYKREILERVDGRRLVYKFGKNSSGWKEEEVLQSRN
As to conditions: protein: recombinant; tags: N-terminal GST; dsDNA, one strand shown. The gist of the method: as §1

In another experiment the target is CRX (Homo sapiens, UniProt O43186 1-299). As to conditions: protein: recombinant; tags: N-terminal GST; dsDNA, one strand shown. A digest of the protocol:
as §1

The target in the next experiment is ETV1 (Homo sapiens, UniProt P50549 1-477). As to conditions: protein: recombinant; tags: N-terminal GST; dsDNA, one strand shown. A digest of the protocol: as §1
For a further experiment, the target named is T6, ERF (Homo sapiens, UniProt P50548 1-548).
T6 sequence: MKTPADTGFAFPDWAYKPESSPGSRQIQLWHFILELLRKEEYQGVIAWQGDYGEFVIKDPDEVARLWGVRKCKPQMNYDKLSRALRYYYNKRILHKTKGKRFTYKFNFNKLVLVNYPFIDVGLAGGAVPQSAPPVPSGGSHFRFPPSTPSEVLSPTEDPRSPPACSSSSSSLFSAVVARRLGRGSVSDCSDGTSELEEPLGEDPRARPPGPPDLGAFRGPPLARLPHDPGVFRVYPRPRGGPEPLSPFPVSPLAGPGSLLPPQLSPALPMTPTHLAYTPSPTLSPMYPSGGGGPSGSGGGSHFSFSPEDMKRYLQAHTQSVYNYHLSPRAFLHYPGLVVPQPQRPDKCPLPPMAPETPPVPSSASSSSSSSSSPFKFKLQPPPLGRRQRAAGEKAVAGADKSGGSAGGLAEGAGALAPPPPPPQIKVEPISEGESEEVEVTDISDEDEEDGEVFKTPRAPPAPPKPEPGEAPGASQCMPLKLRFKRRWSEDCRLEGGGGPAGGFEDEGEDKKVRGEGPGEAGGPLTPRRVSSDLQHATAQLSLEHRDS
As to conditions: protein: recombinant; tags: N-terminal GST; dsDNA, one strand shown. The gist of the method: as §1

The target of the next experiment is T7, ETV3L (Homo sapiens, UniProt Q6ZN32 1-361).
T7 sequence: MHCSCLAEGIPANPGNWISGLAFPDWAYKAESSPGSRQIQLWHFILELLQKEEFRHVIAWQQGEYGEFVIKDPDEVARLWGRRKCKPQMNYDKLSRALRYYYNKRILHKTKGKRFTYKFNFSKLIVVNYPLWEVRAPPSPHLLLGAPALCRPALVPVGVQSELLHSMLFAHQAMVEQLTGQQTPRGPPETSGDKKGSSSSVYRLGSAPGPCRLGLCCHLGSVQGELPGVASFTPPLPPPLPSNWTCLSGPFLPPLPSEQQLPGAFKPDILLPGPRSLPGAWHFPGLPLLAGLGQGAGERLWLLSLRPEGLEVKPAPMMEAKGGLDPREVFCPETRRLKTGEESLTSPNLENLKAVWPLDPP
The following applies: protein: recombinant; tags: N-terminal GST; dsDNA, one strand shown. A digest of the protocol:
as §1

The target of the next experiment is T8, ETS2 (Homo sapiens, UniProt P15036 1-469).
T8 sequence: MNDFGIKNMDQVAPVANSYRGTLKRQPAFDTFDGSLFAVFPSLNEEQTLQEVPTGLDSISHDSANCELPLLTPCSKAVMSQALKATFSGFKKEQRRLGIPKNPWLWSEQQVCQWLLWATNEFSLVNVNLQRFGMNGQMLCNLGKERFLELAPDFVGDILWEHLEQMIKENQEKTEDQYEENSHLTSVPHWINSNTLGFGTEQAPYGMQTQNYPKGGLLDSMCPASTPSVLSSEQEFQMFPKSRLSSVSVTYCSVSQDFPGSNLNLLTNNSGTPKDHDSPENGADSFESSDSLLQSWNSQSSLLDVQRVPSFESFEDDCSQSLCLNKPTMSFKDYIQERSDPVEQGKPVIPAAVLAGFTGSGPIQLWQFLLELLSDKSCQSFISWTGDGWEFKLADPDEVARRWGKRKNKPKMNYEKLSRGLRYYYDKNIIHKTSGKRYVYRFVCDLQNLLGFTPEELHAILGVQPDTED
The following applies: protein: recombinant; tags: N-terminal GST; dsDNA, one strand shown. The gist of the method:
as §1

The target in the next experiment is T9, SPDEF (Homo sapiens, UniProt O95238 1-335).
T9 sequence: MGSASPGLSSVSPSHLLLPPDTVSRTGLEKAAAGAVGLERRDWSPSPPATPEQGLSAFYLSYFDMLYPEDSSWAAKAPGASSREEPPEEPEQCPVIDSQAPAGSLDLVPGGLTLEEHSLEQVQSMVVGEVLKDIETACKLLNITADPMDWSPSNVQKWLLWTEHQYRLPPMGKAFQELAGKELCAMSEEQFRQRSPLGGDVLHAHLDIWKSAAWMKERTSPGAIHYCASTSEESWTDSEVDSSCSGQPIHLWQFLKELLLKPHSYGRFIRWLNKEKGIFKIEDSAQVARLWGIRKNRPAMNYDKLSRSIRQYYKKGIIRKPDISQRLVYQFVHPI
As to conditions: protein: recombinant; tags: N-terminal GST; dsDNA, one strand shown. The gist of the method: as §1

Another experiment concerns the target T10, ETV7 (Homo sapiens, UniProt Q9Y603 1-341).
T10 sequence: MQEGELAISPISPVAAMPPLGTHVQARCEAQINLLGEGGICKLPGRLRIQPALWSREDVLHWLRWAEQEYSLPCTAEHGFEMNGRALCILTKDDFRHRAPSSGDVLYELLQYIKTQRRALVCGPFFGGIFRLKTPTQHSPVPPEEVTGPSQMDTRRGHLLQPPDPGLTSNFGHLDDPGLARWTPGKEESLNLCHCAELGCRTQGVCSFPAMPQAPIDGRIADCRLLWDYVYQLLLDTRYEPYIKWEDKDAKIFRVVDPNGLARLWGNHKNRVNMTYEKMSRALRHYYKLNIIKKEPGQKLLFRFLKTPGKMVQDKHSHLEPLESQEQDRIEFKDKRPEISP
As to conditions: protein: recombinant; tags: N-terminal GST; dsDNA, one strand shown. The gist of the method:
as §1

The target of another experiment is T11, ELF5 (Homo sapiens, UniProt Q9UKW6-2 1-255).
T11 sequence: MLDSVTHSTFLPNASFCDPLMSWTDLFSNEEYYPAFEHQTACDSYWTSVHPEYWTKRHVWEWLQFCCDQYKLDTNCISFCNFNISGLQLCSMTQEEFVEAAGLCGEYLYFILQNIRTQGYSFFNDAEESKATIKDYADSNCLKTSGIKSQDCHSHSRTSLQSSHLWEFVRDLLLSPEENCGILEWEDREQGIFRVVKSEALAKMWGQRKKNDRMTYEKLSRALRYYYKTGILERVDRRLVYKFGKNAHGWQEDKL
As to conditions: protein: recombinant; tags: N-terminal GST; dsDNA, one strand shown. A digest of the protocol: as §1

Another experiment addresses T12, ETV3 (Homo sapiens, UniProt P41162-2 1-143).
T12 sequence: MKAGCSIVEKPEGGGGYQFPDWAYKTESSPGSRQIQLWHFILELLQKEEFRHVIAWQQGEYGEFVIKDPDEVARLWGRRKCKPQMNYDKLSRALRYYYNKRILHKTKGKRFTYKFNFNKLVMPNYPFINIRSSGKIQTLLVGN
The following applies: protein: recombinant; tags: N-terminal GST; dsDNA, one strand shown. The gist of the method: as §1

The target in the next experiment is ETV6 (Homo sapiens, UniProt P41212 1-452). The following applies: protein: recombinant; tags: N-terminal GST; dsDNA, one strand shown. A digest of the protocol:
as §1

Chain of ETV1 (P50549 whole entry): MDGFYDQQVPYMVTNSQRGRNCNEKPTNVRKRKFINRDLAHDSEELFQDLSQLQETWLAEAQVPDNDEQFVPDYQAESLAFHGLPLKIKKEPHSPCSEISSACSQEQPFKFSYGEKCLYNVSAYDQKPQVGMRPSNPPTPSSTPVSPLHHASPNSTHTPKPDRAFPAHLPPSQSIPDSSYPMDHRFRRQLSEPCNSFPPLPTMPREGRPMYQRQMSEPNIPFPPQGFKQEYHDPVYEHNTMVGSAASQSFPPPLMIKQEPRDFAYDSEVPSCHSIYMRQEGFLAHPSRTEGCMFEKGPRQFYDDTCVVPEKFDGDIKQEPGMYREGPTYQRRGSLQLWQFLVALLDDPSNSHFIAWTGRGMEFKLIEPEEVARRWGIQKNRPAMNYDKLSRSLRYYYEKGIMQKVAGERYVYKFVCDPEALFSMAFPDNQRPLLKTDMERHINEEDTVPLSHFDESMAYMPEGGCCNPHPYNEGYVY
Chain of ELF4 (Q99607 whole entry): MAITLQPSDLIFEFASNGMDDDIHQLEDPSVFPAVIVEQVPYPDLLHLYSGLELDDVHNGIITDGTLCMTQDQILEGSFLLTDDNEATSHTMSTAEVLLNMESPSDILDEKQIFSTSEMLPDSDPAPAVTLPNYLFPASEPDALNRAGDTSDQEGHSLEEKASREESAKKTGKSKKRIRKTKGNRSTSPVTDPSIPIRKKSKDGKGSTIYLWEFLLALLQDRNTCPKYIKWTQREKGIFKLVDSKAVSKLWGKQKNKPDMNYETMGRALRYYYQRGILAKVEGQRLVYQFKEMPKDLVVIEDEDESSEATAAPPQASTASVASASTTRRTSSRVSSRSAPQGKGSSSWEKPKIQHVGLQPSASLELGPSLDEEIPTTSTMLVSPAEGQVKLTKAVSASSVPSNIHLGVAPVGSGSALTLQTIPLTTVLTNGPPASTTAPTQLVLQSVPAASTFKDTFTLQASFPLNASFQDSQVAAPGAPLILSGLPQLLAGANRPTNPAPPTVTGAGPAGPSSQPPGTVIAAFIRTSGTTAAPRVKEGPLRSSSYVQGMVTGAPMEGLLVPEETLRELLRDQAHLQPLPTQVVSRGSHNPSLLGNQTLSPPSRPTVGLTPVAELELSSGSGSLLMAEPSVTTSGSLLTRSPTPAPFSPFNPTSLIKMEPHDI
Chain of CRX (O43186 whole entry): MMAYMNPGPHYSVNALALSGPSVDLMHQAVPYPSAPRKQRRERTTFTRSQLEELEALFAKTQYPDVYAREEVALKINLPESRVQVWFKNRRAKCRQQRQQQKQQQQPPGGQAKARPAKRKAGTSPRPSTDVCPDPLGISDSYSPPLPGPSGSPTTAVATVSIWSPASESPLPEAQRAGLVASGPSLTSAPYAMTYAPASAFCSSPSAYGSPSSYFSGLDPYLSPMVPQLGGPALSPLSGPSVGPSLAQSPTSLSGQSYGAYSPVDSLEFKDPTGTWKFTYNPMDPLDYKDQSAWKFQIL
Chain of ETV5 (P41161 whole entry): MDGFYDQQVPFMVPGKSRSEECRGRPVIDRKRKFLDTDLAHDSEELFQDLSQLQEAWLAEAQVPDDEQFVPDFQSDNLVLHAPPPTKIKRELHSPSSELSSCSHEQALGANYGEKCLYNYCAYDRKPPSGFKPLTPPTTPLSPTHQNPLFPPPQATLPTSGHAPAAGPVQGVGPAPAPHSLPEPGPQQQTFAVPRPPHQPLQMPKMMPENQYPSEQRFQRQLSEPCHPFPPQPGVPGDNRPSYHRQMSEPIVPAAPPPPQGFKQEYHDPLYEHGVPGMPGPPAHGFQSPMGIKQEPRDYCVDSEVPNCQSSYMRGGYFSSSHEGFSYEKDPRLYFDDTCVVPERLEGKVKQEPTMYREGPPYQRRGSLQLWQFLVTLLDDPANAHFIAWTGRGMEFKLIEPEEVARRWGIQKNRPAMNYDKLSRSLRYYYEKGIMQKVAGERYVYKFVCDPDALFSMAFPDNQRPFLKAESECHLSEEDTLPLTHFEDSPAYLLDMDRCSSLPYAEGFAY
Chain of ETV6 (P41212 whole entry): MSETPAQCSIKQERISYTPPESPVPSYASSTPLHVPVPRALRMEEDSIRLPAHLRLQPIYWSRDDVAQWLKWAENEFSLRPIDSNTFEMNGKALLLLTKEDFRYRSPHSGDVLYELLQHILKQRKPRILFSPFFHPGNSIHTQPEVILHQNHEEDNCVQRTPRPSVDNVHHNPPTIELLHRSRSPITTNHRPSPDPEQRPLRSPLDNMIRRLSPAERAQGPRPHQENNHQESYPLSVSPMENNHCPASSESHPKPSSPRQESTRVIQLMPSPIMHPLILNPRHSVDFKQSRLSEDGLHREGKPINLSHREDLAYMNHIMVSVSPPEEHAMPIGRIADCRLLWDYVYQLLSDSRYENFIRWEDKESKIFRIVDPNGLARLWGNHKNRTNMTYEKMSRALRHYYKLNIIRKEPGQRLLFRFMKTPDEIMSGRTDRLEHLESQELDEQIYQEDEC
Chain of HSF1 (Q00613 whole entry): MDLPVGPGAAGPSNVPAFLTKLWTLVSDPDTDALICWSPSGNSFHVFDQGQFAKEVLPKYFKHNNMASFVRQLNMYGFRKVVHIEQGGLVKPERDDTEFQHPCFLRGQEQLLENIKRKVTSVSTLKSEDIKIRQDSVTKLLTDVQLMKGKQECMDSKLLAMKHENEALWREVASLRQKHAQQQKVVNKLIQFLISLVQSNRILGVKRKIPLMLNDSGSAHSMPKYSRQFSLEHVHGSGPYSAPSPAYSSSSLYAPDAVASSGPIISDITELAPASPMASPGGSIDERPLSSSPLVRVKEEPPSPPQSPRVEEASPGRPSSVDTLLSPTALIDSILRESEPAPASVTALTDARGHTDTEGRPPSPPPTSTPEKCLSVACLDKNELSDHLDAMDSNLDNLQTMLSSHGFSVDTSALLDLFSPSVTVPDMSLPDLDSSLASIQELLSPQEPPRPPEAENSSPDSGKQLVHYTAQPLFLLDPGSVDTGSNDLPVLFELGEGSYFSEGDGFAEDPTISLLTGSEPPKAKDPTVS

Turning to TGGCAT, the binding signal is 1.3 fold enrichment (6-mer frequency, TF over GST control) with FEV; 1.13 fold enrichment (6-mer frequency, TF over GST control) with ETV5; 1.26 fold enrichment (6-mer frequency, TF over GST control) with HSF1; 1.24 fold enrichment (6-mer frequency, TF over GST control) in the experiment with SPIC; 1.18 fold enrichment (6-mer frequency, TF over GST control) with ELF4; 1.21 fold enrichment (6-mer frequency, TF over GST control) with ELK4. Also, the binding signal with ETV2 is 1.37 fold enrichment (6-mer frequency, TF over GST control); with ELF3, 1.24 fold enrichment (6-mer frequency, TF over GST control); with CRX, 1.21 fold enrichment (6-mer frequency, TF over GST control); in the experiment with ETV1 it was 1.18 fold enrichment (6-mer frequency, TF over GST control); with ERF it was 1.11 fold enrichment (6-mer frequency, TF over GST control); in the experiment with ETV3L, 1.1 fold enrichment (6-mer frequency, TF over GST control). For the same sequence, the binding signal is 1.14 fold enrichment (6-mer frequency, TF over GST control) with ETS2; 1.09 fold enrichment (6-mer frequency, TF over GST control) with SPDEF; 1.1 fold enrichment (6-mer frequency, TF over GST control) with ETV7; 1.06 fold enrichment (6-mer frequency, TF over GST control) in the experiment with ELF5; 1.23 fold enrichment (6-mer frequency, TF over GST control) with ETV3; 1.25 fold enrichment (6-mer frequency, TF over GST control) with ETV6.
